Screening data as filed in PubChem BioAssay.
Shown are actives, neighbours in structure and some others; about 4.2% of the full set was active somewhere.
uPA surface inh = cell surface uPA generation inhibition; cell surface uPA generation assay, qHTS; Potency, µM (top dose mostly 38.3 µM), usual class: inhibitors; 0.31% of 330,000 active; active = well fitted inhibition curve with a large enough effect; inconclusive = small, poorly fitted or top-dose-only effect; inactive = no such curve, though single readings can be large or run the other way; tested in mouse RAW 264.7 cells; note: nearly all actives have a fitted effect of over 55% in size
TCR act = activates T cell receptor signaling; primary human leukocytes, anti-CD3, IL-2 HTRF, 48 h; 330,000 tested, under 10 active; AID 504894; Potency, µM (highest dose often 9.22 µM), hits mostly activators
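Activity was scored as IL-2 release from primary human leukocytes given only a TCR signal (a-CD3 beads) plus compound for 48 hr. Detection used a two-antibody HTRF format read at 665nm.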
Sfp inh = inhibitors of Bacillus subtilis Sfp phosphopantetheinyl transferase | Potency, µM, hits mostly inhibitors | Biochemical Sfp PPTase activity, qHTS | 3.5% of 310,000 active | Q9F4F7;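 note: the enzyme is Sfp with the accession as filed and its product quenches rhodamine fluorescence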
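After 15 min at room temperature with compound, 15 nM Sfp received 5 uM rhodamine-CoA plus 12.5 uM BHQ-2-ybbR (50 mM Hepes pH 7.6, 10 mM MgCl2). Rate came from the fluorescence difference over 30 min, ex 525/em 598 nm.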
ClpP mod = qHTS Assay for Activators of ClpP. AID 651965, 2013. 1.9% of 340,000 active. purified B. subtilis ClpP, FRET peptide cleavage, 20 min. ATP-dependent Clp protease proteolytic subunit (Bacillus subtilis (strain 168)), P80244. Potency, µM (doses to about 57.5 µM); active = well fitted falling curve with a large enough effect; inconclusive = small, poorly fitted or top-dose-only effect; inactive = no such curve, though single readings can be large or run the other way; note: the source files actives as falling curves though it sought activators and does not explain the sign; nearly all actives have a fitted effect of over 65% in size
Target sequence (P80244 whole entry, looked up): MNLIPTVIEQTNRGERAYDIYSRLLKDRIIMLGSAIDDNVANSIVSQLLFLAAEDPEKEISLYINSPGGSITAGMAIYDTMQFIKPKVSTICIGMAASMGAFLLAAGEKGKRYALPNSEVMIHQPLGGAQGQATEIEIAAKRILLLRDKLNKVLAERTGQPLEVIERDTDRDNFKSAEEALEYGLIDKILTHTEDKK
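Buffer: 100 mM Tris/HCl pH8, 100 mM KCl, 0.05% low protease BSA, 2.5% glycerol, 0.01% Tween-20. ClpP 10 microg/mL final; 20 min RT; delta FRET normalized to ADEP and DMSO controls.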
Each line names hits and unclear results; the compound was inactive in the other large screens. Unless noted, calls come from the whole dose curve; as a rule, active = well fitted curve in the direction sought with a large enough effect; inconclusive = small, poorly fitted or top-dose-only effect, or another doubt; inactive = no such curve, though single readings can be large; an effect the other way counts as inactive or inconclusive.

CC(/C=C1\SC(=S)N(NC(=O)c2ccncc2)C1=O)=C\c1ccccc1	Sfp inh 45µM (no result: ClpP mod)
N#Cc1nc(-c2ccco2)oc1N1CCc2ccccc2C1	ClpP mod 14µM (no result: uPA surface inh)
COCCCN=C(c1ccco1)n1c(=S)nc(-c2ccco2)n(CCCOC)c1=S	Sfp inh 11µM
CCCSc1ncc(Cl)c(C(=O)Nc2sc(C(C)=O)c(C)c2C(=O)OCC)n1	none (no result: uPA surface inh, TCR act, Sfp inh)
N=C(N)n1cccn1	Sfp inh 50µM (no result: uPA surface inh, TCR act, ClpP mod)
CCCN(C(=O)c1c(C)oc2ncnc(N3CCOCC3)c12)c1ccc(Cl)c(Cl)c1	none (no result: uPA surface inh, TCR act, Sfp inh)
CN1CCc2c(sc(NC(=O)c3ccco3)c2C(N)=O)C1	none
Fc1ccc2[nH]c3c(NCc4ccccc4)ncnc3c2c1	Sfp inh inconclusive
CCc1nc2c(OCc3ccc(Cl)cc3Cl)cccn2c1N(C)C(=O)C1CC1	none (no result: uPA surface inh, TCR act, Sfp inh)
CC(C)C[C@H](NC(=O)[C@@H]1CCC(=O)N1)C(=O)N[C@@H](Cc1ccc(O)cc1)C(=O)N[C@@H](CCC(=O)O)C(=O)N[C@@H](CC(N)=O)C(=O)N[C@@H](CCCCN)C(=O)N1CCC[C@H]1C(=O)N[C@@H](CCCN=C(N)N)C(=O)N[C@@H](CCCN=C(N)N)C(=O)N1CCC[C@H]1C(=O)N[C@@H](Cc1ccc(O)cc1)C(=O)O	none (no result: uPA surface inh, TCR act, ClpP mod)
N#Cc1cc2c([nH]c1=O)CCCC2	none
CCOC(=O)C1(CCCc2ccccc2)CCN(C(=O)c2n[nH]c(CC)c2C)CC1	none (no result: uPA surface inh, TCR act, Sfp inh)
COCCn1ccc2c(OCC(=O)NCc3ccc(C)cc3)cccc2c1=O	uPA surface inh inconclusive, ClpP mod 28µM (no result: Sfp inh)
COc1cccc(-c2ccc(NC(=O)C3CCCN(Cc4cnn(C)c4)C3)cc2)c1 (centres undefined)	none
COc1ccc(/C=N/NC(=O)CCc2n[nH]c(=O)[nH]c2=O)cc1OC	none
CN(C)Cc1ccccc1-c1cc(NCc2ccccc2)ncn1	none (no result: uPA surface inh, TCR act, ClpP mod)
CN(C)c1oc(-c2ccccc2Cl)nc1P(=O)(c1ccccc1)c1ccccc1	Sfp inh inconclusive, ClpP mod 20µM
CC(=O)c1ccc(C2CC34CNS(=O)(=O)C3CC2O4)cc1 (centres undefined)	none (no result: uPA surface inh, TCR act, ClpP mod)
c1c2c(cc3sc(N4CCCCC4)nc13)OCO2	none
O=C(COc1ccc2c(c1)CCC2)Nc1ccccn1	none (no result: Sfp inh)
Cc1ccc(S(=O)(=O)c2nc(N3CCOCC3)sc2Cl)cc1	Sfp inh 50.1µM
O=C1c2cccc3c(O)ccc(c23)C(=O)N1Cc1ccco1	Sfp inh 7.08µM
c1c2c(cc3sc(N4CCOCC4)nc13)OCO2	Sfp inh 35µM
COc1ccc(C[C@H]2CN3C(=NC[C@@H]3Cc3ccccc3)N2CCNC(=O)c2ccc(C)c(Br)c2)cc1	Sfp inh 32µM
O=C(CN1CCN(c2ccc(O)cc2)CC1)Nc1ccc(SC(F)F)cc1	Sfp inh 35.5µM
C=CCNC(=S)N/N=C(\C)c1cccc(NC(C)=O)c1	Sfp inh 50.1µM
COc1ccc(-c2noc(CCC(=O)O)n2)cc1	none
COc1ccc(-c2[nH]c(-c3ccc(C)cc3)nc2SCC(=O)NC2CCCC2)cc1	none
NC1CCc2ccccc21 (centres undefined)	none (no result: uPA surface inh, TCR act, Sfp inh)
Cc1cccc(N2CCN(C(=O)CN3CCSc4ccccc43)CC2C)c1 (centres undefined)	none (no result: uPA surface inh, TCR act, Sfp inh)
Cc1cc(N)c2cc(NC(=O)/C=C/c3ccccc3Cl)ccc2n1	uPA surface inh inconclusive, Sfp inh 25.1µM
CC(=O)c1sc(C(=O)O)c(-c2ccco2)c1-c1ccco1	Sfp inh 18µM
COc1ccc(CC(=O)n2[nH]c(=O)ccc2=O)cc1OC	Sfp inh 3.55µM (no result: ClpP mod)
COC(=O)C1=CN(C)C=C(C(=O)OC)C1c1ccccc1Cl	none
CCn1c2ccccc2c2cc(NC(=O)COc3cc(C)ccc3C)ccc21	none (no result: uPA surface inh, TCR act, Sfp inh)
Cc1ccc(C)c(NC(=S)/C(=C(\[O-])c2ccc(Cl)s2)[n+]2ccccc2)c1	Sfp inh 50µM
Cc1cc(N)n2ncc(-c3cccc(Br)c3)c2n1	ClpP mod 17.8µM
Cc1noc(Cn2c(=O)c3cc4c(cc3n(CC(=O)Nc3cccc(Cl)c3)c2=O)OCO4)n1	none (no result: uPA surface inh, TCR act, Sfp inh)
COc1ccc(-n2c(=O)c3ccccc3n(CC(=O)Nc3cc(C)on3)c2=O)cc1OC	Sfp inh 45µM
CCOc1ccccc1CNn1cnnc1SCC(=O)NC(C)(C)C	none (no result: uPA surface inh, TCR act, Sfp inh)
CCCCCOc1ccc(/C(C)=N/NC2=NCCN2)cc1	uPA surface inh inconclusive
COC(=O)c1ccc2c(c1)C(=O)/C(=C/c1ccc(C)cc1)O2	ClpP mod 28.2µM
COC(=O)c1ccccc1NC(=O)N1CCN(C(=O)c2ccco2)CC1	ClpP mod 22.4µM
CCCn1nnc(NC(=S)NC(=O)c2cccs2)n1	Sfp inh 40µM
CCn1nnc(NC(=S)NC(=O)c2ccc(-c3cccc(Cl)c3)o2)n1	Sfp inh 50µM (no result: ClpP mod)
COCCNC(=O)c1cccc2c(-c3ccnn3C)coc12	none (no result: uPA surface inh, TCR act, Sfp inh)
CCSc1nnc(NC(=O)CC)s1	none
COc1ccccc1NC(=O)c1sc2nc(-c3ccco3)ccc2c1N	none
COC(=O)CN(C(=O)CSc1nnc(-c2cccc(OC)c2)o1)c1ccc(OC)cc1	ClpP mod 16µM
NS(=O)(=O)c1ccc(NC(=O)c2cnn3c2NC(=C2CC2)C=C3C(F)F)cc1	none (no result: uPA surface inh, TCR act, Sfp inh)
CCC1=C[C@@H]2CN(C1)Cc1c([nH]c3ccccc13)[C@@](C(=O)OC)(c1cc3c(cc1OC)N(C)[C@@H]1[C@@](O)(C(=O)OC)[C@H](OC(C)=O)[C@]4(CC)C=CCN5CC[C@]31[C@@H]54)C2	Sfp inh 71µM (no result: uPA surface inh, TCR act, ClpP mod)
O=C(Nc1nc2nccc(-c3ccccc3)n2n1)c1ccc(F)cc1	ClpP mod 28.2µM
c1cnc2[nH]ccc2c1	none (no result: uPA surface inh, TCR act, Sfp inh)
CC(=O)NC(c1cccs1)c1cc(F)c2cccnc2c1O (centres undefined)	uPA surface inh 5.01µM (no result: Sfp inh, ClpP mod)
CCN(CC)S(=O)(=O)c1ccc2oc(C(=O)NCc3ccc(C)cc3)c(C)c2c1	Sfp inh 25µM
COc1cccc(C(=O)OCC(=O)N2CCC(Cc3ccccc3)CC2)c1OC	none (no result: Sfp inh)
COc1ccc(OC)c2c(/C=C/c3ccc(N(C)C)cc3)ccnc12	none (no result: uPA surface inh, TCR act, Sfp inh)
